Reference: PubChem BioAssay (NCATS)
Inconclusive results are not listed. Entries that show only a call come without a potency. The source made the active and inactive calls. Calls follow the shape of the dose curve; as a rule, active = well fitted inhibition curve with a large enough effect; inconclusive = small, poorly fitted or top-dose-only effect; inactive = flat fitted curve, though single readings scatter.

What was measured:
Experiment in all cases: qHTS profiling for inhibitors of Plasmodium falciparum proliferation (AID 504749); also: nearly all actives have a fitted effect of over 60% in size
Conditions in all cases: P. falciparum in erythrocytes, SYBR Green DNA, 72 h; series mostly up to 28.7 µM
CP268 = test system: CP268
Summary of the method: (§1)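 P. falciparum-infected erythrocytes (0.3% parasitemia, 2.5% hematocrit) incubated with compound 72 h at 37 C, 5% CO2. Parasite DNA detected by SYBR Green after lysis, overnight at room temperature; normalised to 0.29 uM artemisinin and DMSO.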

CP269 = test system: CP269
Summary of the method: as §1

CP286 = test system: CP286
Summary of the method: as §1

CP305 = test system: CP305
Summary of the method: as §1

CP315 = test system: CP315
Summary of the method: as §1

CP325 = test system: CP325
Summary of the method: as §1

CP329 = test system: CP329
Summary of the method: as §1

CP335 = test system: CP335
Summary of the method: as §1

DFO2036 = test system: DFO2036
Summary of the method: as §1

DIV14 = test system: DIV14
Summary of the method: as §1

Dd2 = test system: Dd2
Summary of the method: as §1

ECU = test system: ECU
Summary of the method: as §1

FAB9 = test system: FAB9
Summary of the method: as §1

CP297 = test system: CP297
Summary of the method: as §1

ICS = test system: ICS
Summary of the method: as §1

CP291 = test system: CP291
Summary of the method: as §1

DIV30 = test system: DIV30
Summary of the method: as §1

HB3 = test system: HB3
Summary of the method: as §1

DIV17 = test system: DIV17
Summary of the method: as §1

GB4 = test system: GB4
Summary of the method: as §1
Potency is read from the fitted curve at half-maximal effect.

Compound | Potency (CP268) | Potency (CP269) | Potency (CP286) | Potency (CP305) | Potency (CP315) | Potency (CP325) | Potency (CP329) | Potency (CP335) | Potency (DFO2036) | Potency (DIV14) | Potency (Dd2) | Potency (ECU) | Potency (FAB9) | Potency (CP297) | Potency (ICS) | Potency (CP291) | Potency (DIV30) | Potency (HB3) | Potency (DIV17) | Potency (GB4)
C[C@@H]1C[C@H]2[C@@H]3CCC4=CC(=O)C=C[C@]4(C)[C@@]3(F)[C@@H](O)C[C@]2(C)[C@H]1C(=O)CO | inactive | inactive | inactive | inactive | inactive | inactive | inactive | inactive | inactive | 13.5 µM (active) | inactive | inactive | inactive |  |  |  |  |  |  | 
CCCCc1nc(Cl)c(CO)n1Cc1ccc(-c2ccccc2-c2nn[nH]n2)cc1 | inactive |  |  |  |  |  |  |  |  | 8.49 µM (active) |  |  | inactive | inactive | 7.94 µM (active) |  |  |  |  | 
CC(=O)c1ccc2c(c1)N(CCCN1CCC(CCO)CC1)c1ccccc1S2 | inactive | inactive |  | inactive | inactive | inactive | inactive |  | inactive |  |  | inactive | inactive | inactive |  | inactive | inactive | inactive |  | 
CN=C(NC#N)Nc1ccc(C2=NNC(=O)CC2C)cc1 (stereo not drawn) | inactive | inactive |  | inactive | inactive | inactive | inactive | inactive |  | inactive |  |  |  | inactive |  | inactive | inactive |  | inactive | inactive
COc1cc(-c2ccc(=O)[nH]n2)ccc1OC(F)F | inactive |  | inactive | inactive |  | inactive |  |  | 0.501 µM (active) | inactive | inactive | inactive |  |  | inactive | inactive |  | inactive |  | inactive
CCN1CCN(c2cc3c(cc2F)c(=O)c(C(=O)O)cn3C2CC2)CC1 | inactive | inactive |  |  | inactive | inactive | inactive |  | inactive | inactive | inactive | inactive |  | inactive |  | inactive | inactive | inactive | inactive | inactive
Oc1ccc(Cl)cc1Sc1cc(Cl)ccc1O | inactive | inactive | inactive | inactive | inactive | inactive | inactive |  | inactive |  | inactive |  | inactive |  | 8.91 µM (active) | inactive |  | inactive |  | 
CC(C)(Oc1ccc(Cl)cc1)C(=O)O | inactive | inactive | inactive |  | inactive | inactive | inactive |  | inactive | inactive | inactive | inactive | inactive | inactive | inactive |  | inactive | inactive | inactive | inactive
CC(C)NC[C@@H](O)COc1cccc2ccccc12 | inactive |  |  |  | inactive | inactive |  |  |  | 13.5 µM (active) | 12.6 µM (active) |  | inactive | inactive | 7.08 µM (active) |  |  |  | 9.53 µM (active) | 12 µM (active)
CN(C)CC/C=C1\c2ccccc2Sc2ccc(Cl)cc21 | inactive |  | 11.2 µM (active) | inactive | inactive |  | inactive |  |  | 7.57 µM (active) | 8.91 µM (active) |  | 8.91 µM (active) | inactive | 10 µM (active) |  |  |  | 3.38 µM (active) | 
CC(=O)N/N=C/c1ccc([N+](=O)[O-])o1 | inactive | inactive | inactive | inactive | inactive | inactive | inactive | inactive |  | inactive | 12.6 µM (active) |  |  |  | 5.62 µM (active) | inactive | inactive |  |  | 
O=S1(=O)c2cccc3cccc(c23)N1CCCN1CCN(c2ccc(F)cc2)CC1 | inactive | inactive | inactive | inactive | inactive | inactive | inactive | inactive | inactive |  | inactive | inactive | inactive | inactive |  |  | inactive | inactive |  | inactive
CCOc1ccc(Cc2nccc3cc(OCC)c(OCC)cc23)cc1OCC | inactive | inactive | inactive | inactive | inactive | inactive |  |  | inactive | inactive | inactive | inactive | inactive | inactive | inactive |  |  |  | inactive | 
CO/N=C1\CN(c2nc3c(cc2F)c(=O)c(C(=O)O)cn3C2CC2)CC1CN (stereo not drawn) | 12 µM (active) | 5.36 µM (active) | 7.94 µM (active) |  |  |  |  | 6.75 µM (active) |  |  | 10 µM (active) |  |  |  | 5.62 µM (active) |  |  | 11.2 µM (active) |  | 9.53 µM (active)
Oc1ccc(O)cc1 | inactive |  |  |  |  |  |  | 2.39 µM (active) |  |  |  |  | inactive |  | 11.2 µM (active) | inactive |  |  | inactive | 
Oc1ccc(Cl)c2cccnc12 | inactive | inactive |  | inactive | inactive | inactive | inactive |  | inactive | inactive |  | inactive | inactive | inactive | 11.2 µM (active) | inactive | inactive |  | inactive | 
Cc1cccc(C)c1NC(=O)CN1CCN(CCCC(c2ccc(F)cc2)c2ccc(F)cc2)CC1 | inactive |  | inactive | inactive | inactive | inactive | inactive |  | inactive |  |  |  | inactive |  | 3.55 µM (active) | inactive |  |  |  | 
COC(=O)[C@H]1[C@H]2C[C@H]3c4[nH]c5ccccc5c4CCN3C[C@H]2CC[C@@H]1O | inactive | inactive |  | inactive | inactive | inactive | inactive | inactive |  | inactive |  |  |  | inactive |  | inactive | inactive |  | inactive | inactive
CCCCCCCCCCCCCCCC[N+](C)(C)CCN(Cc1ccc(OC)cc1)c1ncccn1 | inactive |  |  | inactive | inactive |  | inactive |  |  | 7.21 µM (active) |  | 1.12 µM (active) | inactive | inactive |  |  | inactive | inactive |  | 
CCN(CC)CCOC(=O)C(c1ccccc1)C1CCCCC1 (stereo not drawn) |  | inactive | inactive | inactive | inactive | inactive |  | inactive | inactive | 5.36 µM (active) | 11.2 µM (active) |  | inactive | inactive |  |  | inactive | inactive |  | 
CCOC(=O)c1cccc(N)c1 |  |  | inactive |  |  |  |  | inactive | inactive |  | inactive | inactive | inactive | 15.1 µM (active) | inactive |  | 12 µM (active) | inactive |  | 
CC(C)N=C(N)/N=C(\N)Nc1ccc(Cl)cc1 | inactive |  |  |  |  |  |  |  |  | inactive | 3.55 µM (active) |  |  |  |  |  |  |  |  | 
CN1CCN(CCCN2c3ccccc3Sc3ccc(S(=O)(=O)N(C)C)cc32)CC1 |  |  |  |  | inactive |  | inactive |  |  | 4.55 µM (active) | 3.55 µM (active) | 4.47 µM (active) |  |  | 1.41 µM (active) |  | 7.21 µM (active) |  |  | 
O=C(CCCN1CCC(O)(c2ccc(Br)cc2)CC1)c1ccc(F)cc1 |  |  |  |  |  |  |  |  | inactive | 5.73 µM (active) | 3.55 µM (active) | inactive | inactive | inactive | 3.55 µM (active) |  |  |  | 6.42 µM (active) | 5.73 µM (active)
C[C@@H]1CN(CCCn2c3ccccc3c3ccccc32)C[C@H](C)N1 |  |  | 12.6 µM (active) |  | inactive |  |  |  | 14.1 µM (active) | 2.39 µM (active) | 6.31 µM (active) | 10 µM (active) | inactive |  | 5.01 µM (active) |  | 9.53 µM (active) | inactive | 4.78 µM (active) | 13.5 µM (active)
O=C(N/N=C/c1ccccc1O)c1ccncc1 |  |  | 5.01 µM (active) |  |  |  |  | 6.01 µM (active) | 7.94 µM (active) |  | 11.2 µM (active) |  | inactive | inactive | 3.55 µM (active) |  |  |  |  | 
